Test results: ChEMBL document CHEMBL3988442, “University of Dundee, Small-Polar-MMV Screening Library” (2021)
In all, about 48,000 compounds went through this assay and about 13,000 (27%) showed an effect of 50% or more. The list shows a part of the results.

tested on: Wolbachia pipientis; test: Anti-Wolbachia Cell-Based Screen; format: functional; design: scale not given: in the data most compounds retested in dose-response had high values; settings: 5 µM

Structure (SMILES)	Percent Effect [%]
Cc1ncnc2c1CCN(C(=O)N(C)C)CC2	95.78
Cc1ccccc1SC1CCN(C(=O)CCCS(N)(=O)=O)CC1	85.51
Cc1nn(C)c(C)c1OCC(=O)NCC(O)c1ccccc1F (stereo not drawn)	-4.984
c1cnnc(-c2noc(COCC3CCCO3)n2)c1 (stereo not drawn)	-7.3
N#Cc1cccc(CN2CC3(CCCCN3c3cncnc3)CC2=O)c1.O=C(O)C(F)(F)F (stereo not drawn)	-19.74
CCSc1ccc(C(=O)N2CC[C@](C)(O)[C@H](C)C2)s1	109.4
O[C@H]1[C@H](NCCSc2ccccn2)c2ccccc2C12CCNCC2	-1.82
O=C1CN(Cc2cn(CC3CCCN(C4CCSCC4)C3)nn2)CCN1 (stereo not drawn)	-21.26
Cc1ncccc1CNCC1CCCN1c1cccnn1 (stereo not drawn)	86.13
Cc1cccc(NC(=O)N2CCC3(CC(=O)N(c4ccsc4)C3)C2)c1 (stereo not drawn)	111.9
CCN(C)C[C@@H]1CN(C(=O)c2cc(C(F)(F)F)n[nH]2)C[C@@H]1CO	95.2
N#Cc1ccc(NCCCN2C(=O)COc3ccccc32)nc1	-5.647
O=C1CN(C(=O)OCc2ccccc2)CC(O)CN1Cc1ccco1 (stereo not drawn)	93.23
CCN1CC(C(=O)N2CCN(c3cnn(C)c(=O)c3)CC2)CCC1=O (stereo not drawn)	2.003
CCCn1cnnc1CNC(=O)CC1C(=O)NCCN1CC=C(C)C (stereo not drawn)	0.5151
Cc1ccc(CN2CCC3(CC2)CC(NC(=O)c2ccccn2)CO3)o1 (stereo not drawn)	-7.485
CCc1csc(C2CCCN(C(=O)c3ccccn3)C2)n1 (stereo not drawn)	106.7
Cc1nc(C)c(C(=O)Nc2cccc(CN3CCC(CO)CC3)c2)o1	118.5
CC(Cn1cccn1)NC(=O)Nc1nncs1 (stereo not drawn)	94.45
CCc1ccc(CN2CCc3c(nnn3C)C2COC)cc1.O=C(O)C(F)(F)F (stereo not drawn)	-3.58
O=C(CCn1ccc2ccccc21)N1CCN(Cc2cccnc2)CC1	-2.767
Cc1ccc(NC(=O)N2C[C@H]3CC[C@@H]2CN(Cc2cscn2)C3)cc1	4.002
O=C1CCC2(CCCN(C(=O)Cc3cccs3)C2)N1 (stereo not drawn)	-20.18

Structure (SMILES)	Percent Effect [%]
Cc1cccc(CNc2nnc(C(C)C)o2)c1	-24.34
NC(=O)C1CN(C(=O)Nc2ccccc2-c2cccs2)CCO1 (stereo not drawn)	-5.73
CN(Cc1nc(C2CC2)no1)C1CCS(=O)(=O)C1 (stereo not drawn)	-44.33
c1ccc(COc2ccccc2NC2CCOCC2)nc1	-16.72
NC(=O)c1cccc(C2CCN(c3ncccn3)CC2)n1	105.7
O=C(NCCc1[nH]nc2c1CCCC2)C1CCCN(Cc2ccco2)C1 (stereo not drawn)	3.369
CN1CC(=O)N(c2ccsc2)CC12CCN(C(=O)c1ccccc1)C2.O=C(O)C(F)(F)F (stereo not drawn)	8.898
Cc1cccc(N(C)S(=O)(=O)c2cc(C(=O)O)cs2)c1C	-9.49
CS(=O)(=O)N1CCC(NC(=O)COc2ccccc2Cl)CC1	111.5
CC(C)NS(=O)(=O)c1ccccc1CNCc1cccc(O)c1	-3.142
COCc1cccc(C(=O)N2CCCC2)c1	-4.067
CCCc1n[nH]c(C2CN(C(=O)c3ccnc(C4CC4)n3)CCO2)n1 (stereo not drawn)	146
O=C(c1cccnc1)N1CCN(c2ccc(-n3cccc3)nn2)CC1	-8.085
O=C(C1CCCCN1Cc1nccn1CC(F)(F)F)N1CCCC1 (stereo not drawn)	-10.67
CN(Cc1nc2ccccc2n1C)CC1CCCN1c1cccnn1 (stereo not drawn)	-5.038
CN(C(=O)CCNC(=O)C1COc2ccccc21)c1ccccc1 (stereo not drawn)	1.32
CCCn1cc(C(=O)N[C@H]2CC[C@H](n3cnnc3)CC2)c(C)n1	-5.85
CN(C)S(=O)(=O)N1C[C@@H](OCc2ccccn2)[C@H]2OCCC[C@H]21	-8.506
OC(CN1CCN(Cc2nnc(C3CC3)o2)CC1)c1ccccc1 (stereo not drawn)	-2.421
CC(CS(C)(=O)=O)N(C(=O)CCc1ccsc1)C1CC1 (stereo not drawn)	-7.747
O=C(Cc1ccc2c(c1)OCO2)N1CCN(c2cnccn2)CC1	-5.983
COc1ccccc1OC1CN(Cc2ccc(C(=O)O)cc2)C1	-24.62
Cc1noc(CNc2ccccc2C(=O)N2CCCC(O)C2)n1 (stereo not drawn)	-16.45

Structure (SMILES)	Percent Effect [%]
COc1ccccc1NC(=O)CC(C)NCCc1sc(C)nc1C (stereo not drawn)	-7.62
COc1cc(CCC(C)O)c(OC)c2c1OCO2 (stereo not drawn)	17.45
CN(C)C(C(=O)N1Cc2ccccc2C1)c1ccccc1F (stereo not drawn)	-6.272
CC(C)Cc1noc(CN(C)C(=O)C2COc3ccccc3C2)n1 (stereo not drawn)	-0.9273
COc1ccc(C(=O)N(C)Cc2nnc3ccccn23)c(OC)c1OC	155.5
O=C(NC1CC1)c1cc(NC(=O)N2CCOCC2)ccc1Cl	-10.77
CC(C)CC(=O)N1CCCC2(CC(C(=O)Nc3ccccc3)=NO2)C1 (stereo not drawn)	115.3
CCN(CC)Cc1cnc2n1CCN(Cc1c(C)noc1C)CC2.O=C(O)C(F)(F)F.O=C(O)C(F)(F)F	-10.46
COCc1nccc(C2CCCN(Cc3ccc(C#N)cc3F)C2)n1 (stereo not drawn)	7.365
Cc1nn(C)c(N2CCOCC2)c1CNCc1ccc2c(c1)OCO2	96.35
CNc1nc(C)c(C(=O)NCC(C)(C)N2CCCCC2)s1	51.74
CCCS(=O)(=O)CCN1CCOC(c2ccsc2)C1 (stereo not drawn)	-6.167
CS(=O)(=O)c1ccc2c(c1)N(C(=O)c1cccc(F)c1)CCC2	5.094
O=C(Cc1cccs1)NCc1ccnc(OC2CCOCC2)c1	-13.9
COCCN1CCc2ncnc(-c3ccccc3)c2CC1.O=C(O)C(F)(F)F	98.59
Cc1ccc(OC2(C(=O)O)CCN(C(=O)c3cc(C)oc3C)CC2)cn1	-11.44
COCc1nc2cc(NCc3sc(C)nc3C)ccc2o1	1.098
c1ccc(-c2nc(CCNCc3cccnc3)co2)cc1	108.2
O=C(c1cccnc1)C1CCCN(c2nnc(C3CC3)o2)C1 (stereo not drawn)	-9.968
CN(Cc1nnc2ccccn12)C(=O)NC1CCCCC1	-15.02
O=C1O[C@@H]2CN(c3ncccn3)C[C@@H]2N1CCCc1ccc(F)cc1	0.8552
Cn1c(=O)[nH]c(=O)n2c(CC(=O)Nc3c(Cl)cccc3Cl)cnc12	100.8
